From PubChem BioAssay (NCI)
The panel holds about 79,000 compounds, 15% with a hit somewhere; the sample as a whole holds those more often. Cut-off read from the data, not from the text of the source: active = growth inhibition above about 70%; inactive = the rest. Where a SMILES comes first, the peptide text is derived from it. The star is where a group is joined. Boc = CC(C)(C)OC(=O)*

Legend:
[1] = NCI Yeast Anticancer Drug Screen. Data for the rad50 strain (AID 155);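 note: 0% = growth of vehicle-only cultures of the same strain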; details: S. cerevisiae rad50 strain growth inhibition; at 50.0 µM; active compounds read high
Procedure, shortened: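 Vehicle-treated cultures provide the reference for the growth inhibition reported for compound-exposed, repair-deficient yeast.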

[2] = NCI Yeast Anticancer Drug Screen. Data for the mec2-1 strain (AID 157); details: S. cerevisiae mec2-1 strain, at 50.0 µM, active compounds read high
Procedure, shortened: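 Cells of the genetically defined mec2-1 yeast strain are incubated with test compound. Inhibition of growth is calculated against vehicle-treated controls.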

[3] = NCI Yeast Anticancer Drug Screen. Data for the sgs1 mgt1 strain (AID 161);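 note: 0% = growth of cultures given vehicle only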; details: S. cerevisiae sgs1 mgt1 strain, at 50.0 µM, active compounds read high
Procedure, shortened: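 Mutant yeast exposed to compound; growth scored against vehicle-only wells.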

[4] = NCI Yeast Anticancer Drug Screen. Data for the cln2 rad14 strain (AID 165);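 note: 0% = growth equal to vehicle treated cultures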; details: S. cerevisiae cln2 rad14 strain, at 50.0 µM, active compounds read high
Procedure, shortened: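 The screen exposed genetically defined yeast (cln2 rad14) to test compounds and scored growth inhibition relative to vehicle-treated controls.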

[5] = NCI Yeast Anticancer Drug Screen. Data for the bub3 strain (AID 167); details: S. cerevisiae bub3 mutant strain, at 50.0 µM, active compounds read high
Procedure, shortened: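 Mutant yeast screening strain plus compound; vehicle-treated cultures serve as the 0% inhibition reference.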

[6] = NCI Yeast Anticancer Drug Screen. Data for the mlh1 rad18 strain (AID 175); details: S. cerevisiae mlh1 rad18 strain growth inhibition; at 50.0 µM; active compounds read high
Procedure, shortened: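 Compound-treated yeast growth, normalised to vehicle controls. Strain bears defined DNA repair mutations.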

Measured: growth inhibition

Cc1cnc2[nH]c(-c3ccc(Cl)cc3)cc(=O)c2c1
inactive: [1] -5.65% | [2] -21.6% | [3] -31.9% | [4] -31.4% | [5] -32% | [6] -52.1%

CSC(=S)n1nc(-c2cccs2)c(N=Nc2ccc([N+](=O)[O-])cc2)c1C(F)(F)F
inactive: [1] 19.1% | [2] -3.75% | [3] 19.9% | [4] 12.2% | [5] 3.8% | [6] 0.85%

Cn1c(N)cc(=O)nc1N
inactive: [1] -7.55% | [2] 2.05% | [3] 6.2% | [4] 10.7% | [5] -1% | [6] 8.2%

O=C1CCC(C(Sc2ccccc2)(Sc2ccccc2)Sc2ccccc2)C1 (stereo not drawn)
inactive: [1] -5.05% | [2] -21.7% | [3] -22% | [4] -7.2% | [5] -1.55% | [6] -41.4%

CCOC(=O)CC(C(=O)OCC)C(C(=O)OCC)C(=O)OCC (stereo not drawn)
inactive: [1] 41.9% | [2] -4.1% | [3] 19.6% | [4] 3.4% | [5] 29.8% | [6] 13.6%

CC(C)=C1C=CC=C1
inactive: [1] -8% | [2] 0.65% | [3] 1.6% | [4] -5% | [5] 9.4% | [6] -6.95%

Nc1ccc(S(=O)(=O)NO)cc1
inactive: [1] -12.1% | [2] -3.95% | [3] -2.55% | [4] -27.1% | [5] -2.2% | [6] 11.3%

CC(/C=N/N(C)C1=NCCCCN1)=N/N(C)C1=NCCCCN1
inactive: [1] 23.9% | [2] 12.7% | [3] 18.5% | [4] -21.6% | [5] -2.5% | [6] 29.4%

CC(=O)N1c2ccccc2C2(C)CCCC(O)C12O (stereo not drawn)
inactive: [1] 8.05% | [2] 6.05% | [3] -3.9% | [4] 1.9% | [5] 6.5% | [6] -23.9%

CC(=O)NC(CCCCN(Cc1ccccc1)C(=O)N(C)N=O)C(=O)NCc1ccccc1 (stereo not drawn)
inactive: [1] 0.3% | [2] -6.7% | [3] 24.4% | [4] -0.15% | [5] -22.9% | [6] -6.4%

CC(NC(=O)C(NC(=O)OC(C)(C)C)C(C)C)C(=O)N1CCCC1C(=O)O (stereo not drawn) (Boc-Val-Ala-Pro-OH; configuration not given here)
inactive: [1] -38.4% | [2] -52.5% | [3] -41% | [4] -28.7% | [5] -20.6% | [6] -38.4%

CCC(O)C1CCCCN1 (stereo not drawn)
inactive: [1] -20.8% | [2] -7% | [3] -12.2% | [4] -4.05% | [5] -17.5% | [6] -11.2%

CC1=C(C#N)C(=O)OC1(C)C1CCCC(=O)C1 (stereo not drawn)
inactive: [1] -24.8% | [2] -1.45% | [3] -11.3% | [4] -2.7% | [5] 1.95% | [6] -3.75%

C=CCn1c(=S)sc2c(C(=O)OCC)c3c(C)cc(C)cn3c2c1=O
inactive: [1] -18.1% | [2] -56.5% | [3] -60% | [4] -5% | [5] -34.7% | [6] -37.9%

[C-]#[N+]C([N+]#[C-])=C(C)OCC
inactive: [1] 7.9% | [2] 5.1% | [3] -5.2% | [4] 10.8% | [5] 21.6% | [6] 2.5%

N#CCCN(CCC#N)c1ccc(/C=C2/C=C(c3ccccc3)OC2=O)cc1
inactive: [1] 22.4% | [2] -0.25% | [3] 19.1% | [4] 7.75% | [5] -5.85% | [6] 11.3%

CC(C)N(CC(c1ccccc1)C(O)(c1ccccc1)c1ccccc1)C(C)C (stereo not drawn)
inactive: [1] 16.1% | [2] 8% | [3] 17.5% | [4] 26.8% | [5] -0.75% | [6] 32.3%

O=C(O)c1ccc(/C=N/NC(=O)C(O)(c2ccccc2)c2ccccc2)cc1
inactive: [1] 8.3% | [2] -21.9% | [3] -18.9% | [4] 11.7% | [5] -10.4% | [6] -9.65%

Cc1nc2c(N3CCOCC3)ncnc2o1
inactive: [1] 5.15% | [2] -1.05% | [3] -5.5% | [4] -27.4% | [5] -15.3% | [6] 7.75%

O=C(O)c1ccc(OS(=O)(=O)c2ccccc2)cc1
inactive: [1] 26.5% | [2] 8.1% | [3] 39.7% | [4] 22.4% | [5] 46.9% | [6] 16.3%

CCOC(=O)CN1CC(C2=C(O)CN(CC(=O)OCC)C2=O)=CC1=O
inactive: [1] 0.75% | [2] 9.7% | [3] -12.6% | [4] 29.1% | [5] 9.55% | [6] -27%

CC1(C)Nc2cc3c(cc2-n2cccc21)oc1ccccc13
inactive: [1] 17.3% | [2] -3.55% | [3] 39.5% | [4] 45.6% | [5] 30.4% | [6] 27.4%

CC1(C(=O)O)CCC2(C)CCC3(C)C(=CC(=O)C4C5(C)CCC(OC6OC(C(=O)O)C(O)C(O)C6OC6OC(C(=O)O)C(O)C(O)C6O)C(C)(C)C5CCC43C)C2C1 (stereo not drawn)
inactive: [1] 13.6% | [2] 3.95% | [3] -2.25% | [4] 24.8% | [5] 15.8% | [6] 19.2%

O=C1O/C(=C/c2ccc(O)cc2)c2ccccc21
inactive: [1] 0.9% | [2] -26.9% | [3] -4.1% | [4] -15.1% | [5] 6.9% | [6] -11.4%

Clc1ccc(C(Cl)(c2ccc(Cl)cc2)C(Cl)(Cl)Cl)cc1
inactive: [1] -14.1% | [2] -14.4% | [3] -7.4% | [4] -6.2% | [5] 32.9% | [6] 11.8%

O=c1[nH]c(=O)n(C2CC(O)C(CO)O2)cc1C#Cc1ccc(C(F)(F)F)cc1 (stereo not drawn)
inactive: [1] 13.1% | [2] -3.4% | [3] 5% | [4] -2.45% | [5] 19.2% | [6] -13.7%

O=C(Nc1ccc(Cl)c(Cl)c1)Oc1ccc2ccccc2c1
inactive: [1] 13.4% | [2] 24.9% | [3] 34.5% | [4] -0.35% | [5] 4.1% | [6] 61.1%

O=C(O)c1ccccc1C(=O)Nc1ccc2ccccc2c1
inactive: [1] 15.9% | [2] -4.6% | [3] 5% | [4] 2.6% | [5] 7.55% | [6] 18.9%

CC(C)N1CCN(c2ccncc2S(=O)(=O)N2CCCCC2)CC1
inactive: [1] -14.1% | [2] -23.2% | [3] -12.3% | [4] -5.5% | [5] -21.9% | [6] -30.4%

O=C(Nc1ccc(C(F)(F)F)cc1)NC(F)(F)F
inactive: [1] -61.1% | [2] -6.7% | [3] -38.1% | [4] -16.6% | [5] -3.65% | [6] -46.3%

Cc1ccc(S(=O)(=O)CC(=O)c2ccc(Br)cc2)cc1
inactive: [1] -2.7% | [2] -21.2% | [3] -16.4% | [4] 4.9% | [5] 6.55% | [6] 8.75%

CCNC(CC(N)=O)C(=O)O (stereo not drawn)
inactive: [1] -22.1% | [2] -3.75% | [3] 0.15% | [4] -4.05% | [5] -26.4% | [6] -11.6%

CCCCCCC(C)N1C(=O)c2ccccc2C1=O (stereo not drawn)
inactive: [1] 6.25% | [2] 6.75% | [3] 4.75% | [4] -39.1% | [5] 0.7% | [6] -8.4%

CC(=O)[O-].O=S(=O)(Nc1ncccn1)c1ccc(N=Cc2ccccc2O)cc1.O=S(=O)(Nc1ncccn1)c1ccc(N=Cc2ccccc2O)cc1.[Cu+2]
inactive: [1] -7.4% | [2] -21.6% | [3] -17.4% | [4] -8.25% | [5] -17.6% | [6] -1.35%

CC(=O)OC1C/C(C)=C/CCC(C)/C=C/C2(C)CCC(C(C)(C)O)C12 (stereo not drawn)
inactive: [1] 1.7% | [2] -10.3% | [3] 11.9% | [4] 2.5% | [5] 14.1% | [6] 17.6%

CCOC(C)Oc1ccccc1 (stereo not drawn)
inactive: [1] 35.5% | [2] -8.6% | [3] 20.4% | [4] 15.4% | [5] -28.1% | [6] 16.4%

NC(C(=O)O)c1ccccc1C(=O)O (stereo not drawn)
inactive: [1] -21.4% | [2] -19.9% | [3] -13.4% | [4] 0.8% | [5] -7.8% | [6] -21.9%

Oc1ccccc1C=NCCN(CCN=Cc1ccccc1O)c1ccccc1
inactive: [1] 21.1% | [2] 7.1% | [3] 26.1% | [4] 12.8% | [5] 8.9% | [6] 32.5%
